# In PubChem BioAssay (EPA / NIEHS):
# Inconclusive results are not listed. Activity calls are given as the source filed them. How the source made its calls, unless noted: active means hit-call score of the fitted dose curve at least 0.9, where 1 is the maximum; inconclusive means response in the unintended direction; inactive means score below 0.9.
# How the values were obtained:
# [1] = molecular target: human RAR-related Orphan Receptor gamma (RORg), RORC (gene 6097) (UniProt P51449); assay: ATG_RORg_TRANS: Attagene TRANS-FACTORIAL HepG2 Assay for human RAR-related Orphan Receptor gamma (RORg) (AID 2283011);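 on AC50: potency for induction of reporter transcripts above DMSO so activators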
# Procedure, shortened: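 Transient MRTU transfection of HepG2 (TRANS format, exogenous NR-Gal4 chimera). 24 h dosing. Total RNA → oligo(dT) RT → PCR → 6-FAM labelling → HpaI cut → CE. Gain vs DMSO.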
# [2] = molecular target: Retinoic acid receptor RXR-alpha (Homo sapiens) (UniProt P19793); assay: ATG_RXRa_TRANS: Attagene TRANS-FACTORIAL HepG2 Assay for human Retinoid X Receptor alpha (RXRa) (AID 2283012)
# Procedure, shortened: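 Read-out: fluorescent reporter-transcript fragments quantified by capillary electrophoresis after RT-PCR. Transiently transfected HepG2 cells carrying GAL4-UAS reporters and NR-GAL4 chimeras were exposed to chemical for 24 h; activity scored as increase over DMSO.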
# [3] = molecular target: human Retinoid X Receptor beta (RXRb), RXRB (gene 6257) (UniProt P28702); assay: ATG_RXRb_TRANS: Attagene TRANS-FACTORIAL HepG2 Assay for human Retinoid X Receptor beta (RXRb) (AID 2283013)
# Procedure, shortened: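 Read-out: reporter mRNA induction via RT-PCR plus capillary electrophoresis fluorescence, analysed as signal increase relative to DMSO. Cells were human HepG2, transiently transfected with GAL4-UAS reporter constructs and chimeric receptor-Gal4 fusions, dosed for 24 h.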
# [4] = molecular target: human Thyroid Receptor alpha (THRa1), THRA (gene 7067) (UniProt P10827); assay: ATG_THRa1_TRANS: Attagene TRANS-FACTORIAL HepG2 Assay for human Thyroid Receptor alpha (THRa1) (AID 2283014)
# Procedure, shortened: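 Transient HepG2 transfection, NR-Gal4 chimera driving GAL4-UAS reporters; 24 h compound exposure; total RNA, oligo(dT) RT, PCR, fluorescent primer extension, capillary electrophoresis. Upward direction vs DMSO control.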
# [5] = read-out: E-selectin (Homo sapiens) (UniProt P16581); assay: BSK_3C_Eselectin: BioMAP Diversity Plus: 3C Assay for Eselectin Biomarker Activity (AID 2283015; active means hit-call score of the fitted dose curve at least 0.9, where 1 is the maximum; inactive means score below 0.9;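 on outcome: cell surface E-selectin protein quantified by ELISA 24 h after dosing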); conditions: primary human endothelial cells (HUVEC); actives raise or lower the signal
# Procedure, shortened: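 HUVEC, 3C stimulation; compound exposure 24 h; E-selectin by ELISA; gain- or loss-of-signal fitted bidirectionally vs DMSO baseline.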
# [6] = read-out: Interleukin-1 alpha (IL1a), IL1A (gene 3552); assay: BSK_BE3C_IL1a: BioMAP Diversity Plus: BE3C Assay for Interleukin-1 alpha (IL1a) Biomarker Activity (AID 2283016; active means hit-call score of the fitted dose curve at least 0.9, where 1 is the maximum; inactive means score below 0.9); conditions: primary human bronchial epithelial cells; actives raise or lower the signal
# Procedure, shortened: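 ELISA read-out of IL-1a from human lung bronchial epithelial primary cells, 24 h post-dose. Gain or loss of signal fitted relative to DMSO negative control.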
# [7] = read-out: Monocyte Chemoattractant Protein-1 (MCP1), CCL2 (gene 6347); assay: BSK_3C_MCP1: BioMAP Diversity Plus: 3C Assay for Monocyte Chemoattractant Protein-1 (MCP1) Biomarker Activity (AID 2283017; active means hit-call score of the fitted dose curve at least 0.9, where 1 is the maximum; inactive means score below 0.9); conditions: primary human endothelial cells (HUVEC); actives raise or lower the signal
# Procedure, shortened: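 HUVEC, 3C system; 24 h chemical exposure; MCP-1 by ELISA; bidirectional curve fit vs DMSO baseline.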
# [8] = read-out: Monocyte Chemoattractant Protein-1 (MCP1), CCL2 (gene 6347); assay: BSK_4H_MCP1: BioMAP Diversity Plus: 4H Assay for Monocyte Chemoattractant Protein-1 (MCP1) Biomarker Activity (AID 2283018; active means hit-call score of the fitted dose curve at least 0.9, where 1 is the maximum; inactive means score below 0.9); conditions: primary human endothelial cells (HUVEC); actives raise or lower the signal
# Procedure, shortened: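 HUVEC primary cells, 24 h post-dose, MCP-1 by ELISA. Gain or loss of signal fitted bidirectionally vs DMSO baseline. Cytotoxicity: SRB stain (0.1% after 10% TCA fixation), read 560 nm, parallel cultures.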
# [9] = read-out: Human Leukocyte Antigen - DR isotype (HLADR), HLA-DRA (gene 3122); assay: BSK_3C_HLADR: BioMAP Diversity Plus: 3C Assay for Human Leukocyte Antigen - DR isotype (HLADR) Biomarker Activity (AID 2283019; active means hit-call score of the fitted dose curve at least 0.9, where 1 is the maximum; inactive means score below 0.9;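 on outcome: ELISA of cell-surface HLA-DR on HUVEC 24 h after dosing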); conditions: primary human endothelial cells (HUVEC); actives raise or lower the signal
# Procedure, shortened: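 HUVEC, 3C stimulation, 24 h post-dose; HLA-DR by ELISA; bidirectional curve fit vs DMSO baseline; gain or loss of signal scored.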
# [10] = read-out: Interleukin-8 (IL8), CXCL8 (gene 3576); assay: BSK_3C_IL8: BioMAP Diversity Plus: 3C Assay for Interleukin-8 (IL8) Biomarker Activity (AID 2283020; active means hit-call score of the fitted dose curve at least 0.9, where 1 is the maximum; inactive means score below 0.9); conditions: primary human endothelial cells (HUVEC); actives raise or lower the signal
# Procedure, shortened: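 HUVEC, 3C stimulation; 24 h compound exposure; IL-8 read by ELISA; gain or loss of signal fitted relative to DMSO control.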
# Sequence of Retinoic acid receptor RXR-alpha (Homo sapiens) (P19793 whole entry, looked up, the tested form may be a part): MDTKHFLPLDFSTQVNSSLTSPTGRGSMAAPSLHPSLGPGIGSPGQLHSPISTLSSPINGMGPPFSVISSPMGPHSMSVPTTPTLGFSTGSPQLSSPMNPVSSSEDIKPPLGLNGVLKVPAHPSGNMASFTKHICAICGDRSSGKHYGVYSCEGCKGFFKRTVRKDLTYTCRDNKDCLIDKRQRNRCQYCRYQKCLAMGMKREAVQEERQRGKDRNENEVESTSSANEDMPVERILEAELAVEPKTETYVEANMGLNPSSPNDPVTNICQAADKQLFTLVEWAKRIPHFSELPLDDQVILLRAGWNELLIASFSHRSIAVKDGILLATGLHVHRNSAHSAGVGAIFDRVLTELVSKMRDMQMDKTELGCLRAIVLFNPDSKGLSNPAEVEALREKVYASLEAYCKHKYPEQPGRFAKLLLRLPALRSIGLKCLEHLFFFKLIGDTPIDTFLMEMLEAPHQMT
# Sequence of E-selectin (Homo sapiens) (P16581 whole entry, looked up): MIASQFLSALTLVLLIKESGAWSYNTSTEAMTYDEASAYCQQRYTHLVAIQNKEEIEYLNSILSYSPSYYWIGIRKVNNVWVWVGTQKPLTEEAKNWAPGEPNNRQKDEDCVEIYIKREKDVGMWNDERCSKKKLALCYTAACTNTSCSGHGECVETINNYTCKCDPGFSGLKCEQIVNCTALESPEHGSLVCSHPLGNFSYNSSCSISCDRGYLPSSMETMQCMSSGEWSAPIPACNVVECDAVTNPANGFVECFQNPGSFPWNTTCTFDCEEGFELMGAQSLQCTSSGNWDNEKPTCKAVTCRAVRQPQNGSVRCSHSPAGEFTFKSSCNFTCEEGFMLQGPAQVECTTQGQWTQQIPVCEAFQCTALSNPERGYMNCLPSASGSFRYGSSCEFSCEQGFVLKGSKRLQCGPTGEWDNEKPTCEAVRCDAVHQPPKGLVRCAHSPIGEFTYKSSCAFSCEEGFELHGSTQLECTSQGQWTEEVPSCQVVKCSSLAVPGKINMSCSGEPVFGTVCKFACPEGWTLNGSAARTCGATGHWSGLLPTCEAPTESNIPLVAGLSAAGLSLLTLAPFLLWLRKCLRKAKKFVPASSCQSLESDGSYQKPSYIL
# Sequence of human Thyroid Receptor alpha (THRa1), THRA (gene 7067) (P10827 whole entry, looked up, the tested form may be a part): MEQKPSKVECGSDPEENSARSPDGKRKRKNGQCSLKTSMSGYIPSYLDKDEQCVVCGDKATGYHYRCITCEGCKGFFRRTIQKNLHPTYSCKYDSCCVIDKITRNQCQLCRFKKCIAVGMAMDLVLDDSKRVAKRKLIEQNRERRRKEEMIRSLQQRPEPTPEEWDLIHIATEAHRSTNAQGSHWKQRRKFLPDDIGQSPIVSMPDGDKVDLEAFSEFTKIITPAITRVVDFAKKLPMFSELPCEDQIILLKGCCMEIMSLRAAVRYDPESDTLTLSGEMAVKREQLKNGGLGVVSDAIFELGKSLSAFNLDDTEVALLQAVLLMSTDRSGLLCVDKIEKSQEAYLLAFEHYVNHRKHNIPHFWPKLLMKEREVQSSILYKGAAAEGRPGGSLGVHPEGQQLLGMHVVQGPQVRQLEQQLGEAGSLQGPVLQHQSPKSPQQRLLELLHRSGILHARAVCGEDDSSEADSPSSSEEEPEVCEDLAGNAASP
# Sequence of human Retinoid X Receptor beta (RXRb), RXRB (gene 6257) (P28702 whole entry, looked up, the tested form may be a part): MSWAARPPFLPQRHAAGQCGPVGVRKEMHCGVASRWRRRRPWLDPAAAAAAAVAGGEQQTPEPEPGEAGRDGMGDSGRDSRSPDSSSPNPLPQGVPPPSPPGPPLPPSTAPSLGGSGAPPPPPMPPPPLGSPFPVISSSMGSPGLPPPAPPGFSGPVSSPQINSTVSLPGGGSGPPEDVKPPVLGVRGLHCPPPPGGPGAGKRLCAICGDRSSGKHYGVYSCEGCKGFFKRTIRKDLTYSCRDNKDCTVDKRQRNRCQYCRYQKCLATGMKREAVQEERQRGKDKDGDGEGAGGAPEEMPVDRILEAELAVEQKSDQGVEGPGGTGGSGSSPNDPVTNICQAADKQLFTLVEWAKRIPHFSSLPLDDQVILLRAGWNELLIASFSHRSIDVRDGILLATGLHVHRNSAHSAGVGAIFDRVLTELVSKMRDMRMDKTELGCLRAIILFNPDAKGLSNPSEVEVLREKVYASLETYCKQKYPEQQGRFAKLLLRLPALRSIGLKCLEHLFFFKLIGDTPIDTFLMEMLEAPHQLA
# Sequence of human RAR-related Orphan Receptor gamma (RORg), RORC (gene 6097) (P51449 whole entry, looked up, the tested form may be a part): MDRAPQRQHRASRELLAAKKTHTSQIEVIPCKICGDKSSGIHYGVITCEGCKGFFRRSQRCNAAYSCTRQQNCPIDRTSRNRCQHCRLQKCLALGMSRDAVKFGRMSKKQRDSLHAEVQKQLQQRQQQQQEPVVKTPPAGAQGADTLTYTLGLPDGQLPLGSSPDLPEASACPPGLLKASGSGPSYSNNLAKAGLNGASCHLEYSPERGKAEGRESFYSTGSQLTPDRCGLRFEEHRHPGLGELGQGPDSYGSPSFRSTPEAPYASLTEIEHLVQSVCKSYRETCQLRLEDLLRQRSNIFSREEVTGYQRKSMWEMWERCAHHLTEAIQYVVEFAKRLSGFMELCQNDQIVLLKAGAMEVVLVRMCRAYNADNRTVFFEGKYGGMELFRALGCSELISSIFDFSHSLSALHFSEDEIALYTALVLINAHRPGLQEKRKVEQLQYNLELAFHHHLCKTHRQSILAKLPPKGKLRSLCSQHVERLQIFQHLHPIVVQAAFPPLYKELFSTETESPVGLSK
compound,measurement,setting,value
CC(C)=CCC/C(C)=C/COC=O,outcome,[1],inactive
same,outcome,[2],inactive
same,outcome,[3],inactive
CN1[C@@H]2CC(OC(=O)[C@H](CO)c3ccccc3)C[C@H]1[C@@H]1O[C@@H]12 (some centres not stated),outcome,[1],inactive
same,outcome,[2],inactive
same,AC50,[3],160 µM (active)
NCCOCCO,outcome,[1],inactive
O=Cc1ccc(F)cc1,outcome,[1],inactive
same,outcome,[2],inactive
same,outcome,[3],inactive
COC(=O)OC,outcome,[1],inactive
same,outcome,[2],inactive
same,outcome,[3],inactive
C=C[C@@H](C)CCC=C(C)C,outcome,[1],inactive
Cc1cccc(C)c1C,outcome,[1],inactive
Nc1cc(N)cc(C(=O)O)c1,outcome,[1],inactive
same,outcome,[2],inactive
COCCOCCOCCOCCOCCO,outcome,[1],inactive
NCCCCCCN,outcome,[1],inactive
same,outcome,[2],inactive
COc1ccc(NC(=O)CC(C)=O)cc1,outcome,[1],inactive
same,outcome,[2],inactive
CCCCCOC(=O)CCC,outcome,[1],inactive
CC(C)=CCC[C@](C)(O)[C@@H]1CC=C(C)CC1,outcome,[1],inactive
same,outcome,[2],inactive
same,outcome,[3],inactive
CC(=O)OCC=Cc1ccccc1,outcome,[1],inactive
S=C(S)NCCNC(=S)S,outcome,[1],inactive
same,outcome,[2],inactive
O=C1NC(=O)c2ccccc21,outcome,[1],inactive
CC(C)=CCO,outcome,[1],inactive
same,outcome,[2],inactive
CC1(CO)CN(c2ccccc2)NC1=O (configuration not stated),outcome,[1],inactive
COc1cccc(OC)c1,outcome,[1],inactive
CCCC(=O)c1cc(O)c(O)cc1O,outcome,[1],inactive
O=C[C@H](O)[C@H](O)[C@H](O)CO,outcome,[1],inactive
CCCC(=O)C(C)=O,outcome,[1],inactive
CCCCOCCOCCSC#N,outcome,[1],inactive
same,outcome,[2],inactive
same,outcome,[3],inactive
N#Cc1nc(Cl)c(Cl)c(Cl)c1Cl,AC50,[1],2.56 µM (active)
O=Nc1ccc(Nc2ccccc2)cc1,AC50,[1],40.4 µM (active)
[Ca+2],outcome,[1],inactive
same,outcome,[2],inactive
same,outcome,[3],inactive
O=C(O)CN(CCN(CC(=O)O)CC(=O)O)CCN(CC(=O)O)CC(=O)O,outcome,[1],inactive
same,outcome,[2],inactive
O=C(O)Cc1cccc2ccccc12,outcome,[1],inactive
same,outcome,[2],inactive
same,outcome,[3],inactive
NC(=O)c1ccccc1Cl,outcome,[1],inactive
same,outcome,[2],inactive
same,outcome,[3],inactive
CC(C)CCCCCCCOC(=O)c1ccc(C(=O)OCCCCCCCC(C)C)c(C(=O)OCCCCCCCC(C)C)c1,outcome,[1],inactive
O=C(O)CCSCCC(=O)O,outcome,[1],inactive
same,outcome,[2],inactive
CC(C)C[C@H]1C(=O)N2CCC[C@H]2[C@]2(O)O[C@](NC(=O)[C@@H]3C=C4c5cccc6[nH]c(Br)c(c56)C[C@H]4N(C)C3)(C(C)C)C(=O)N12,outcome,[1],inactive
CC(C)C(C)(C)C(C)(C)C(C)(C)S,outcome,[1],inactive
CC1(C)OC[C@@H]2O[C@@]3(C(=O)O)OC(C)(C)O[C@H]3[C@@H]2O1,outcome,[1],inactive
O=C(O)CCCCC1CCSS1 (configuration not stated),outcome,[1],inactive
N#Cc1ccccc1,outcome,[1],inactive
same,outcome,[2],inactive
O=c1oc(=O)c2cc3c(=O)oc(=O)c3cc12,outcome,[1],inactive
same,outcome,[2],inactive
CSc1nnc(C(C)(C)C)c(=O)[nH]1,outcome,[1],inactive
CC1CCC2CC1C2(C)C (configuration not stated),outcome,[1],inactive
C[C@H]1C[C@@H]2[C@H]([C@@H](O)C[C@@]3(C)[C@H]2CC[C@]3(O)C(=O)CO)[C@@]2(C)C=CC(=O)C=C12,outcome,[2],inactive
same,outcome,[3],inactive
same,outcome,[4],inactive
same,outcome,[5],inactive
same,outcome,[6],inactive
same,outcome,[7],inactive
same,outcome,[8],inactive
same,outcome,[9],inactive
same,outcome,[10],inactive
Cc1c(Cl)c(=O)oc2cc(O)ccc12,outcome,[2],inactive
same,outcome,[3],inactive
same,outcome,[4],inactive
CC(CCO)CCc1ccccc1 (configuration not stated),outcome,[2],inactive
same,outcome,[3],inactive
same,outcome,[4],inactive
CCCCCCCCCCCCCC(=O)O,outcome,[2],inactive
same,AC50,[3],69.7 µM (active)
CC(C)=CCCC(C)=CCCC(C)=CCO,AC50,[2],100 µM (active)
same,AC50,[3],28.1 µM (active)
O=S(=O)(O)c1cccc2c(S(=O)(=O)O)cccc12,outcome,[2],inactive
same,outcome,[3],inactive
CCCCNC(=O)NS(=O)(=O)c1ccc(C)cc1,outcome,[2],inactive
same,outcome,[3],inactive
same,outcome,[4],inactive
C#C[C@]1(O)CC[C@H]2[C@@H]3CCC4=Cc5oncc5C[C@]4(C)[C@H]3CC[C@@]21C,AC50,[2],120 µM (active)
same,AC50,[3],154 µM (active)
same,AC50,[5],1.49 µM (active)
same,AC50,[6],33.4 µM (active)
same,outcome,[7],inactive
same,outcome,[8],inactive
same,AC50,[9],20 µM (active)
same,outcome,[10],inactive
CN(C)CCCN,outcome,[2],inactive
same,outcome,[3],inactive
CCCc1c(OCCCOc2ccc(OCC(=O)O)cc2)ccc(C(C)=O)c1O,outcome,[2],inactive
same,AC50,[3],8.03 µM (active)
same,outcome,[4],inactive
CCC(O)CO (configuration not stated),outcome,[2],inactive
same,outcome,[3],inactive
same,outcome,[4],inactive
Clc1cccc(Cl)n1,outcome,[2],inactive
same,outcome,[3],inactive
same,outcome,[4],inactive
CCn1c2ccccc2c2cc(N)ccc21,outcome,[2],inactive
same,AC50,[3],14.3 µM (active)
same,outcome,[4],inactive
same,outcome,[5],inactive
same,outcome,[6],inactive
same,AC50,[7],641 nM (active)
same,AC50,[8],812 nM (active)
same,AC50,[9],1.57 µM (active)
same,outcome,[10],inactive
CC(=O)OCCC(C)CC(C)(C)C (configuration not stated),outcome,[2],inactive
same,outcome,[3],inactive
same,outcome,[4],inactive
same,outcome,[5],inactive
same,outcome,[6],inactive
same,outcome,[7],inactive
same,outcome,[8],inactive
same,outcome,[9],inactive
same,outcome,[10],inactive
